# Reference: PubChem BioAssay AID720492 (Broad Institute, 2013)
# Calls of active or inactive are those of the source.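 Rule for the calls: active = unnormalized dose curve rising to cross level 40 at or below the top tested dose; inconclusive = flat fit at moderately raised activity, or poor fit; inactive = the rest.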
# Experiment: miR-27b level by RT-PCR, dose response, miR-122 / miR-27b project, Huh7 cells, cherry-pick, activator set (AID 720492)
row,SMILES,outcome
1,C[C@@H]1CN([C@H](C)CO)S(=O)(=O)c2ccc(C#Cc3ccncc3)cc2O[C@H]1CN(C)C(=O)C1CCOCC1,inactive
2,C[C@H]1CN([C@@H](C)CO)S(=O)(=O)c2ccc(C#Cc3ccncc3)cc2O[C@H]1CN(C)C(=O)C1CCOCC1,inactive
3,C[C@H]1CN([C@@H](C)CO)C(=O)c2cc(-c3ccc(C#N)cc3)cnc2O[C@H]1CN(C)C(=O)Nc1ccc(C(F)(F)F)cc1,inactive
4,COCC(=O)N(C)C[C@H]1Oc2cc(-c3ccc(C#N)cc3)ccc2S(=O)(=O)N([C@H](C)CO)C[C@H]1C,inactive
5,C[C@H]1CN([C@@H](C)CO)C(=O)c2cc(-c3ccc(C#N)cc3)cnc2O[C@H]1CN(C)C(=O)c1ccccc1,inactive
6,CN1C(=O)c2cc(NC(=O)c3cccc(F)c3)ccc2OC[C@H]2O[C@@H](CC(=O)O)CC[C@H]21,inactive
7,CO[C@@H]1CN(C)C(=O)c2cc(NS(=O)(=O)c3ccc(Oc4ccccc4)cc3)ccc2OC[C@H](C)NC[C@@H]1C,inactive
8,CN1C(=O)c2cc(NC(=O)c3cccc(F)c3)ccc2OC[C@H]2O[C@H](CC(=O)O)CC[C@@H]21,inactive
9,CO[C@@H]1CN(C)C(=O)c2cc(NC(=O)c3ccc4c(c3)OCO4)ccc2OC[C@H](C)NC[C@@H]1C,inactive
10,C[C@H](CO)N1C[C@H](C)[C@@H](CN(C)C(=O)C2CCOCC2)Oc2cc(C#Cc3ccncc3)ccc2S1(=O)=O,inactive
11,Cc1cccc(NC(=O)Nc2ccc3c(c2)C(=O)N(C)[C@@H]2CC[C@H](CC(=O)NCc4ccccc4Cl)O[C@H]2CO3)c1,inactive
12,CN1C(=O)c2cc(NC(=O)c3cccc(F)c3)ccc2OC[C@@H]2O[C@@H](CC(=O)O)CC[C@H]21,inactive
13,C[C@@H]1CN([C@@H](C)CO)S(=O)(=O)c2ccc(C#Cc3ccncc3)cc2O[C@H]1CN(C)C(=O)C1CCOCC1,inactive
14,CCCC#Cc1ccc2c(c1)O[C@H](CN(C)C(=O)COC)[C@H](C)CN([C@@H](C)CO)S2(=O)=O,inactive
15,C[C@H]1CN([C@@H](C)CO)C(=O)c2cc(C#Cc3ccccc3F)cnc2O[C@@H]1CN(C)C(=O)C1CCCCC1,inactive
16,C[C@H]1CN([C@@H](C)CO)C(=O)c2cc(C#Cc3ccccc3F)cnc2O[C@H]1CN(C)C(=O)C1CCCCC1,inactive
17,CCCC#Cc1ccc2c(c1)O[C@H](CN(C)C(=O)c1ccncc1)[C@H](C)CN([C@@H](C)CO)S2(=O)=O,inactive
18,COCC(=O)N(C)C[C@H]1Oc2cc(C#Cc3cccnc3)ccc2S(=O)(=O)N([C@@H](C)CO)C[C@H]1C,inactive
19,Cc1cccc(NC(=O)Nc2ccc3c(c2)C(=O)N(C)[C@@H]2CC[C@@H](CC(=O)NCc4ccccc4Cl)O[C@H]2CO3)c1,inactive
20,COCC(=O)N(C)C[C@H]1Oc2cc(C#Cc3cccnc3)ccc2S(=O)(=O)N([C@H](C)CO)C[C@H]1C,inactive
21,COc1ccc(-c2cnc3c(c2)C(=O)N([C@@H](C)CO)C[C@H](C)[C@H](CN(C)S(=O)(=O)c2ccc(OC)cc2)O3)cc1,inactive
